Test results from PubChem BioAssay AID1159580 (chemical genetic matrix, 2015).
“And” between values parts separate entries of the source, which are not always exact repeats. Equal entries are not always repeated. Among all 5,500 compounds or so, about 2,000 (36%) were called active. About 18% were inconclusive and are not listed. Cut-off read from the data, not from the text of the source: active = normalized growth mostly below about 0.91 (no sharp cut-off); inconclusive = no clear call, values can overlap the other calls; inactive = mostly above about 0.92. The list shows a part of the results.

Experiment: chemical genetic growth profiling, strain panel (AID 1159580);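 note: tested at 20 µM; growth read once vehicle control cultures reached saturation at 30 °C; 1 = growth at the plate median or of vehicle wells; lower values mean less growth of the strain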
Conditions: S. cerevisiae deletion strains, growth OD

Measured: normalized growth

CC(C)=CCc1c2c(c3occ(-c4ccc(O)c(O)c4)c(=O)c3c1O)C=CC(C)(C)O2
0.197 (active) and 0.903 (inactive): locus YHR030C, strain SLT2, stronger effect = lower value
inactive: locus YAL021C, strain ccr4, stronger effect = lower value 0.95 | locus YAL026C, strain drs2, stronger effect = lower value 0.945 | locus YAL030W, strain snc1, stronger effect = lower value 0.961 | locus YBL061C, strain skt5, stronger effect = lower value 0.949 | locus YBR009C, strain hhf1, stronger effect = lower value 0.931 | locus YBR023C, strain chs3, stronger effect = lower value 0.937 | locus YBR171W, strain sec66, stronger effect = lower value 0.98 | locus YBR279W, strain paf1, stronger effect = lower value 0.956 | locus YCL011C, strain gbp2, stronger effect = lower value 0.944 | locus YCL016C, strain dcc1, stronger effect = lower value 0.961 | locus YCL069W, strain vba3, stronger effect = lower value 0.992 | locus YCR088W, strain abp1, stronger effect = lower value 0.997 | locus YDL005C, strain med2, stronger effect = lower value 0.988 | locus YDL040C, strain nat1, stronger effect = lower value 1 | locus YDL185W, strain tfp1, stronger effect = lower value 0.966 | locus YDR001C, strain nth1, stronger effect = lower value 1 | locus YDR137W, strain rgp1, stronger effect = lower value 1 | locus YDR159W, strain sac3, stronger effect = lower value 0.959 | locus YDR195W, strain ref2 1.01 | locus YDR297W, strain sur2, stronger effect = lower value 0.924 | locus YDR334W, strain swr1, stronger effect = lower value 0.969 | locus YDR335W, strain msn5, stronger effect = lower value 0.953 | locus YDR392W, strain spt3, stronger effect = lower value 0.782 | locus YEL003W, strain gim4, stronger effect = lower value 0.932 | locus YEL037C, strain rad23, stronger effect = lower value 0.977 | locus YEL061C, strain CIN8 (second series), stronger effect = lower value 0.999 | locus YER016W, strain bim1, stronger effect = lower value 0.989 | locus YER110C, stronger effect = lower value 0.981 | locus YER111C, strain swi4, stronger effect = lower value 0.939 | locus YER155C, strain BEM2 (second series), stronger effect = lower value 0.909 | locus YFR010W, strain ubp6, stronger effect = lower value 0.946 | locus YGL078C, strain dbp3, stronger effect = lower value 0.93 | locus YGL167C, strain pmr1, stronger effect = lower value 0.986 | locus YGL227W, strain vid30, stronger effect = lower value 1 | locus YGL240W, strain doc1, stronger effect = lower value 0.994 | locus YGL253W, strain hxk2, stronger effect = lower value 0.937 | locus YHR013C, strain ard1, stronger effect = lower value 0.947 | locus YHR027C, strain rpn1, stronger effect = lower value 0.932 | locus YHR079C, strain IRE1, stronger effect = lower value 0.926 | locus YHR142W, strain chs7, stronger effect = lower value 0.948 | locus YIL125W, strain kgd1, stronger effect = lower value 0.933 | locus YJL092W, strain hpr5, stronger effect = lower value 0.983 | locus YJL095W, strain BCK1 (second series), stronger effect = lower value 0.961 | locus YJL115W, strain asf1, stronger effect = lower value 0.999 | locus YJL129C, strain trk1, stronger effect = lower value 1 | locus YJL154C, strain vps35, stronger effect = lower value 1 | locus YJL166W, strain qcr8, stronger effect = lower value 0.919 | locus YJR066W, strain TOR1, stronger effect = lower value 0.885
active: locus YBR021W, strain FUR4, stronger effect = lower value 0.518 | locus YBR229C, strain ROT2, stronger effect = lower value 0.548 | locus YBR231C, strain swc5, stronger effect = lower value 0.895 | locus YCL029C, strain bik1, stronger effect = lower value 0.616 | locus YDL035C, strain GPR1, stronger effect = lower value 0.238 | locus YDL074C, strain BRE1, stronger effect = lower value 0.313 | locus YDL101C, strain DUN1, stronger effect = lower value 0.256 | locus YDL134C, strain PPH21, stronger effect = lower value 0.235 | locus YDL192W, strain arf1, stronger effect = lower value 0.66 | locus YDR069C, strain doa4, stronger effect = lower value 0.845 | locus YDR101C, strain arx1, stronger effect = lower value 0.747 | locus YDR162C, strain NBP2, stronger effect = lower value 0.155 | locus YDR318W, strain mcm21, stronger effect = lower value 0.721 | locus YDR388W, stronger effect = lower value 0.776 | locus YDR502C, strain sam2, stronger effect = lower value 0.674 | locus YEL061C, strain CIN8, stronger effect = lower value 0.406 | locus YER015W, strain faa2, stronger effect = lower value 0.909 | locus YER155C, strain BEM2, stronger effect = lower value 0.544 | locus YER167W, strain BCK2, stronger effect = lower value 0.545 | locus YGL086W, strain mad1, stronger effect = lower value 0.67 | locus YGL173C, strain kem1, stronger effect = lower value 0.887 | locus YGL248W, strain PDE1, stronger effect = lower value 0.257 | locus YGR078C, strain PAC10, stronger effect = lower value 0.457 | locus YGR135W, strain pre9, stronger effect = lower value 0.586 | locus YGR252W, strain gcn5, stronger effect = lower value 0.557 | locus YHR079C, strain IRE1 (second series), stronger effect = lower value 0.722 | locus YHR094C, strain hxt1, stronger effect = lower value 0.888 | locus YHR129C, strain ARP1, stronger effect = lower value 0.457 | locus YHR200W, strain rpn10, stronger effect = lower value 0.724 | locus YIL066C, strain RNR3, stronger effect = lower value 0.227 | locus YIL073C, strain SPO22, stronger effect = lower value 0.137 | locus YIR030C, strain dcg1, stronger effect = lower value 0.811 | locus YJL134W, strain LCB3, stronger effect = lower value 0.677 | locus YJL164C, strain tpk1, stronger effect = lower value 0.91 | locus YJL168C, strain set2, stronger effect = lower value 0.916 | locus YJL187C, strain SWE1 (second series), stronger effect = lower value 0.161 | locus YJR043C, strain POL32, stronger effect = lower value 0.255 | locus YJR075W, strain HOC1, stronger effect = lower value 0.468
0.145 (active) and 0.912 (inactive): locus YJL095W, strain BCK1, stronger effect = lower value
